Activity calls are given as the source filed them. Unless noted, how the calls were made is not given here.
Tests used:
[1] = compound effects on lung adenocarcinoma cell viability – A549, calcein-AM fluorescence, 48 h, basal, profiling panel (AID 1162); details: higher = more signal; further: test concentration not given here
[2] = compound effects on differentiated 3T3-L1 adipocyte viability – cell-based, 3T3-L1 adipocytes, calcein-AM fluorescence, 48 h, basal, profiling panel (AID 1163); details: 3T3-L1 adipocytes viability, higher = more signal; further: test concentration not given here
[3] = compound effects on hepatocellular carcinoma cell viability – HepG2, calcein-AM fluorescence, 48 h, basal, profiling panel (AID 1164); details: higher = more signal; further: test concentration not given here
[4] = compound effects on multiple myeloma cell viability – MM1S, calcein-AM fluorescence, 48 h, basal, profiling panel (AID 1165); details: higher = more signal;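 further: viability of MM1S multiple myeloma cells under basal unstimulated conditions; test concentration not given here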
[5] = calcein-AM signal in unstimulated myeloma cells – cell-based, calcein-AM fluorescence, 48 h, PK04 Diversity Set, profiling panel (AID 1166); details: RPMI8226 myeloma viability, higher = more signal;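 further: cells grown under basal conditions without added stimulus; test concentration not given here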
[6] = JC-1 mitochondrial signal, unstimulated HepG2 cells – cell-based, JC-1 fluorescence, 24 h, 100 nL compound, profiling panel (AID 1167); details: HepG2 mitochondrial potential, higher = more signal; further: test concentration not given here
[7] = JC-1 mitochondrial signal, unstimulated adipocytes – cell-based, JC-1 fluorescence, 3T3-L1 adipocytes, 24 h, 100 nL compound, profiling panel (AID 1168); details: JC-1 mitochondrial fluorescence, higher = more signal, called active from +8 up or from −8 down; further: test concentration not given here
[8] = JC-1 mitochondrial signal, unstimulated myeloma cells – cell-based, JC-1 fluorescence, RPMI8226, 24 h, 100 nL compound, profiling panel (AID 1169); details: JC-1 mitochondrial potential fluorescence, higher = more signal; further: test concentration not given here
[9] = JC-1 mitochondrial signal, unstimulated MM1S myeloma – cell-based, JC-1 fluorescence, 24 h, 100 nL compound, profiling panel (AID 1170); details: MM1S mitochondrial potential, higher = more signal; further: test concentration not given here
[10] = resazurin metabolic signal in A549 cells – cell-based, resazurin fluorescence, 24 h, PK04 Diversity Set, profiling panel (AID 1171); details: A549 viability, higher = more signal, called active from +8 up or from −8 down; further: test concentration not given here
[11] = resazurin metabolic signal in HepG2 cells – cell-based, resazurin fluorescence, 24 h, PK04 Diversity Set, profiling panel (AID 1172); details: HepG2 viability, higher = more signal; further: test concentration not given here
[12] = budding yeast growth changes without added modifier – OD600, strain BY4716, 24 h, basal condition, primary screen (AID 1173); details: S. cerevisiae BY4716 growth, OD600, 24 h; higher = more signal, called active from +8 up or from −8 down
[13] = viability profiling in MM1S myeloma cells – cell-based, resazurin fluorescence, basal, 24 h, PK04 Diversity Set, profiling panel (AID 1174); details: higher = more signal, called active from +8 up or from −8 down; further: test concentration not given here
[14] = molecular target: Dihydroorotate dehydrogenase (quinone), mitochondrial (Plasmodium falciparum (isolate 3D7)) (UniProt Q08210); assay: inhibition of P. falciparum DHODH – biochemical, C-terminal His tag, absorbance 600 nm, primary screen (AID 1175); details: PfDHODH enzyme, DCIP absorbance 600 nm; higher = more signal, called active from +8 up or from −8 down;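 further: recombinant parasite enzyme with a five histidine tag at its C terminus; test concentration not given here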
[15] = inhibition of PAO1 biofilm formation – strain PAO1, LB-PBS medium, absorbance 600 nm, primary screen (AID 1176); further: test concentration not given here; details: P. aeruginosa PAO1 growth/biofilm, A600, 12 h; higher = more signal
[16] = growth modulation of vineyard yeast isolate – strain RM11-1a, OD600, basal, 24 h, primary screen (AID 1177);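 further: cultures grown under basal conditions with no added stressor; test concentration not given here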; details: S. cerevisiae RM11-1a growth, OD600, 24 h; higher = more signal, called active from +8 up or from −8 down
[17] = growth of efflux-deficient E. coli DRC39 – strain DRC39, OD650, 24 h, E. coli filamentation inducers, primary screen (AID 1178);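 further: growth measured as culture turbidity by optical density at 650 nm; test concentration not given here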; details: E. coli DRC39 acrAB, higher = more signal, called active from +8 up or from −8 down
[18] = growth of efflux-deficient E. coli DRC39 – strain DRC39, OD650, 48 h, E. coli filamentation inducers, primary screen (AID 1179);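 further: screen aims at cell division blockers that make cells filament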; details: E. coli DRC39 delta-acrAB growth, higher = more signal, called active from +8 up or from −8 down
[19] = viability profiling in RPMI8226 myeloma cells – cell-based, resazurin fluorescence, basal, 24 h, PK04 Diversity Set, profiling panel (AID 1180); details: higher = more signal;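 further: RPMI8826 multiple myeloma cell line at 5000 cells per well; test concentration not given here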
[20] = molecular target: E3 ubiquitin-protein ligase XIAP (Homo sapiens) (UniProt P98170); assay: small molecules binding XIAP protein – biophysical, small-molecule microarray, fluorescence 635 nm, primary screen (AID 1181); details: higher = more signal;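 further: score merges 667 nm emission and signal to noise over triplicate slides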
Chain of E3 ubiquitin-protein ligase XIAP (Homo sapiens) (P98170 whole entry, looked up): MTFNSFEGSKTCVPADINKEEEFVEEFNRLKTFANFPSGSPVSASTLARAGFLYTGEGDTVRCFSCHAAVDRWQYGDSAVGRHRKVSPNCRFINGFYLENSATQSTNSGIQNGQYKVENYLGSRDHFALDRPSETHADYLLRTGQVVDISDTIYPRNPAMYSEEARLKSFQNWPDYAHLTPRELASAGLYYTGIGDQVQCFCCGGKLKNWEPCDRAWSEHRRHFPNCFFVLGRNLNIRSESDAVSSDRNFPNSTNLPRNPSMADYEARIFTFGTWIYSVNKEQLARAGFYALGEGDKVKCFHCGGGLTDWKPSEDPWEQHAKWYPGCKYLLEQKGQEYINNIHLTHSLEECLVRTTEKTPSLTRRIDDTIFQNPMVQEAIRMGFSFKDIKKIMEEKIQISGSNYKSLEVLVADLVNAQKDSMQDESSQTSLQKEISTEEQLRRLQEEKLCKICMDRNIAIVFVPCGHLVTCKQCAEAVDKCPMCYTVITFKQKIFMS

Chain of Dihydroorotate dehydrogenase (quinone), mitochondrial (Plasmodium falciparum (isolate 3D7)) (Q08210 whole entry, looked up): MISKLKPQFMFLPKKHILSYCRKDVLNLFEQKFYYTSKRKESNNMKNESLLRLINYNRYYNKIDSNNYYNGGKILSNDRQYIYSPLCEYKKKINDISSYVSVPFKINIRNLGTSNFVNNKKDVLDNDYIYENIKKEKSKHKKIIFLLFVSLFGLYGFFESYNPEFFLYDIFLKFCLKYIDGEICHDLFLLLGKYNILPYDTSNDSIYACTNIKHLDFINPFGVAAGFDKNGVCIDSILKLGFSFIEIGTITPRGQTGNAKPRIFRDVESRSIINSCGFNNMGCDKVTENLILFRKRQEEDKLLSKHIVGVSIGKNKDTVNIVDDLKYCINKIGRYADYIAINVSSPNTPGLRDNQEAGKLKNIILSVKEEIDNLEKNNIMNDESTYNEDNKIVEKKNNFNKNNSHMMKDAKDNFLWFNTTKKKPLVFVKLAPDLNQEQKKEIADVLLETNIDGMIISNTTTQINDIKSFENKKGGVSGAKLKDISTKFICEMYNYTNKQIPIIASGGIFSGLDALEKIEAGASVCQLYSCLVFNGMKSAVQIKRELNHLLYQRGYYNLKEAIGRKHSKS

Row | SMILES | z-score [1] | z-score [2] | z-score [3] | z-score [4] | z-score [5] | z-score [6] | z-score [7] | z-score [8] | z-score [9] | z-score [10] | z-score [11] | z-score [12] | z-score [13] | composite z-score [14] | z-score [15] | z-score [16] | z-score [17] | z-score [18] | z-score [19] | composite z-score [20]
1 | COc1ccc(C(O)C2C=CC3C(=O)N(C)C(=O)C3N2Nc2ccc([N+](=O)[O-])cc2[N+](=O)[O-])cc1OCc1ccccc1 (stereo not given) | -0.65 | -0.861 | 0.166 | 0.106 | -0.499 | -0.475 | -0.74 (inactive) | 0.0687 | -0.371 | -0.682 (inactive) | -0.448 | 0.944 (inactive) | -1.27 (inactive) | 0.37 (inactive) | -0.0067 (inactive) | 0.371 (inactive) | -0.98 (inactive) | -0.383 (inactive) | -1.39 | 0.165
2 | CC(C)[C@@H](C(=O)O)n1cc(-c2ccccc2)nn1 | -0.633 | -0.582 | -0.354 | -0.117 | -0.887 | -1.36 | -1.2 (inactive) | 0.00787 | 0.00093 | -0.423 (inactive) | -0.606 | -0.291 (inactive) | -0.372 (inactive) | -0.207 (inactive) | -0.145 (inactive) | -0.618 (inactive) | 0.0178 (inactive) | -0.279 (inactive) | -0.874 | 0.0402
3 | CO[C@H]1O[C@H](CO)[C@@H](OC(=O)Nc2ccc(C(F)(F)F)cc2)[C@H](OC(=O)Nc2ccccc2-c2ccccc2)[C@H]1OC(=O)Nc1ccccc1-c1ccccc1 | -4.38 | 0.158 | -5.26 | -3.52 | -3.98 | 0.235 | 0.0902 (inactive) | -0.867 | -1.76 | -6.26 (inactive) | -5.27 | 1.39 (inactive) | -5.4 (inactive) | -0.132 (inactive) | 3.43 (inactive) | 2.8 (inactive) | -0.853 (inactive) | -1.25 (inactive) | -4.63 | 0.201
4 | COC(=O)[C@@]1(Cc2ccc(OC)cc2)[C@H]2c3cc(C(=O)N(C)C)n(Cc4ccsc4Br)c3C[C@H]2CN1C(=O)c1ccccc1 | -0.299 | 0.157 | 0.205 | -0.859 | -0.51 | 2.25 | 0.171 (inactive) | -0.484 | -0.468 | 0.141 (inactive) | -0.0214 | 1.52 (inactive) | -0.807 (inactive) | 0.184 (inactive) | 0.0539 (inactive) | 1.89 (inactive) | -0.656 (inactive) | -0.377 (inactive) | -0.907 | 0.452
5 | CC(C)CNC(=O)[C@@H]1c2ccccc2C(=O)N(Cc2ccccc2Cl)[C@H]1c1ccc(CO)cc1 | -0.103 | 0.187 | -0.228 | -0.242 | -0.183 | 1.01 | -0.0284 (inactive) | 0.13 | 0.438 | 0.914 (inactive) | 0.611 | -0.161 (inactive) | 0.552 (inactive) | -0.0116 (inactive) | 0.0435 (inactive) | -0.239 (inactive) | 0.219 (inactive) | 0.303 (inactive) | 0.943 | 0.199
